High-throughput results (PubChem)
In the library only some 7.4% were active in any assay of this set; here they are far more common.
Rab9 prom act = Rab9 promoter activation; AID 485297; Potency, µM (top dose mostly 9.22 µM), hits mostly activators; Huh7 Rab9 promoter-luciferase reporter, luminescence, 24 h; actives 2.8% (n = 320,000); note: nearly all actives have a fitted effect of over 60% in size
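Huh7 cells stably carrying a Rab9 promoter-luciferase reporter, 1500 cells per well in OP-MEM I with 10% FBS, treated with compound 24 hours at 37C. Luciferase activity read by luminescence after 10 minutes with Amplite reagent.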
ELG1 genotox = induces genotoxicity in HEK293T cells with luciferase-tagged ELG1; HEK293T ELG1-luciferase reporter, luminescence, 16 h; Potency, µM (top dose mostly 46 µM), most hits filed as activators; actives 1.3% (n = 330,000); AID 504466; note: nearly all actives have a fitted effect of over 60% in size
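Screening used a luciferase reporter fused to human ELG1 in HEK293T cells. Luminescence was read on a CCD plate imager after 16 hr exposure and 30 min ONE-Glo incubation.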
FLuc modulator = counter-screen for miR-21 project: firefly luciferase inhibitors or activators; P08659; purified FLuc, Km substrates, luminescence inhibition; Potency, µM (doses to about 57.5 µM), most hits filed as inhibitors; actives 6.9% (n = 360,000); note: nearly all actives have a fitted effect of over 55% in size
Target sequence (P08659 whole entry, looked up): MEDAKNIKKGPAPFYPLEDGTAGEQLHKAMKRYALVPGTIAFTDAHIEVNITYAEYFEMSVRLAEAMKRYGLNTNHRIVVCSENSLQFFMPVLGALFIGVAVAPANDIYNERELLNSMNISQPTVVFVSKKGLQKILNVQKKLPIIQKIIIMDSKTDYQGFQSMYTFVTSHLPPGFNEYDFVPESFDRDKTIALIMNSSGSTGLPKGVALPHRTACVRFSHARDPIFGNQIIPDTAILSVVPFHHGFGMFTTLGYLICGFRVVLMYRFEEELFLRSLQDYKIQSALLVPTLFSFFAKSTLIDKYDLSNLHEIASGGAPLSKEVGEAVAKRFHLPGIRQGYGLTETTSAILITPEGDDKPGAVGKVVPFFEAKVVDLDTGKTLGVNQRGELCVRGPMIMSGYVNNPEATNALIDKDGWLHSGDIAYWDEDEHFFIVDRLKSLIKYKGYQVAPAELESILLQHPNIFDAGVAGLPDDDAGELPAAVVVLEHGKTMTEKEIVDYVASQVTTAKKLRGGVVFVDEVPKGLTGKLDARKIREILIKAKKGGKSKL
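Purified P. pyralis luciferase (10nM final) with 10uM D-luciferin and 10uM ATP (Km levels) in 50mM Tris acetate pH 7.5, 10mM Mg acetate, 0.01% Tween-20, 0.05% BSA; qHTS 6-point titration, ~60 µM downward; luminescence read.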
SMN2 splice up = increases expression of the SMN2 splice variant. Potency, µM (series often up to 46.1 µM), hits mostly activators. actives 2.8% (n = 210,000). HEK293 SMN2-luciferase splicing reporter, luminescence, 30-36 h; note: nearly all actives have a fitted effect of over 55% in size
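HEK293 cells carry an SMN2 minigene-luciferase reporter in which exon 7 inclusion puts luciferase in frame. Cells were seeded at 2000 cells/well, attached for 10-12 hours, then exposed to compounds for 30-36 hours at 37C before ONE-Glo luminescence.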
NPC1 prom act = NPC1 promoter activation; Huh7 NPC1 promoter luciferase reporter, 24 h; Potency, µM (highest dose often 9.22 µM), hits mostly activators; actives 2.4% (n = 320,000); note: nearly all actives have a fitted effect of over 60% in size
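Readout is luciferase luminescence, reflecting NPC1 promoter activation in stably transfected Huh7 cells after 24 h compound exposure at 37 °C in reduced-serum medium with 10% FBS.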
Luc counter = Kinase-Glo luciferase inhibition (counter-screen) | Kinase-Glo luciferase, ATP luminescence, 8 min | Potency, µM (highest dose often 38.3 µM), actives largely listed as inhibitors | actives 0.28% (n = 200,000); note: nearly all actives have a fitted effect of over 60% in size
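Compounds were added to a substrate mix at pH 7.2 (50 mM imidazole, 10 uM ATP, within the enzyme's linear range), followed by Kinase-Glo detection reagent; luminescence was measured after 8 minutes at ambient temperature.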
Each line names hits and unclear results; the compound was inactive in the other large screens. Calls come from the whole dose curve; as a rule, active = well fitted curve in the direction sought with a large enough effect; inconclusive = small, poorly fitted or top-dose-only effect, or another doubt; inactive = no such curve, though single readings can be large; an effect the other way counts as inactive or inconclusive.

COC(=O)[C@@]1(Cc2ccc(OC)cc2)[C@H]2c3cc(C(=O)N(C)C)n(Cc4ccc(C)o4)c3C[C@H]2CN1C(=O)c1ccccc1	none (no result: Rab9 prom act, ELG1 genotox, FLuc modulator, NPC1 prom act)
CCCn1c(-c2ccc(F)cc2)nc2c(N3CCN(Cc4nc(OC)cc(OC)n4)CC3)nc(C)nc21	none (no result: Rab9 prom act, ELG1 genotox, FLuc modulator, NPC1 prom act)
O=c1[nH]c(=O)n([C@@H]2O[C@H](CO)[C@@H](O)[C@H]2O)cc1Br	none (no result: Rab9 prom act, ELG1 genotox, FLuc modulator, SMN2 splice up, NPC1 prom act)
OC1CCCN(C(=S)Nc2ccc(SC(F)F)cc2)C1 (configuration not stated)	FLuc modulator 11µM, SMN2 splice up inconclusive
CCOC(=O)c1cnn2c(C)cc(-c3ccccc3)nc12	Rab9 prom act 3.5µM, ELG1 genotox 9.2µM, FLuc modulator 19µM, SMN2 splice up 32µM, NPC1 prom act inconclusive
CC1CCN(c2nc3ccc(C(=O)O)cc3s2)CC1	FLuc modulator 0.213µM
CCCCN(C)C(=O)c1cc2cc3cc(OC)ccc3nc2o1	Rab9 prom act 3.5µM, FLuc modulator 13µM, SMN2 splice up inconclusive, NPC1 prom act inconclusive
CCCCc1nn2c(=O)cc(COC(=O)c3cccc(NC(=O)CCc4ccccc4)c3)nc2s1	none (no result: Rab9 prom act, ELG1 genotox, SMN2 splice up, NPC1 prom act, Luc counter)
O=C(O)c1cc(/C=C/C(=O)c2cc(F)ccc2O)c2c(c1)COCO2	FLuc modulator 30.1µM (no result: SMN2 splice up, Luc counter)
O=C(CSc1ncnc2c1oc1ccccc12)c1cccs1	Rab9 prom act 4µM, ELG1 genotox inconclusive, FLuc modulator inconclusive, NPC1 prom act 2.8µM
COc1cccc(Nc2nc(-c3cccc(N4C(=O)c5ccccc5C4=O)c3)cs2)c1	FLuc modulator 2.39µM
CC1CCN(S(=O)(=O)c2ccc3c(ccc(=O)n3CC(=O)NCc3ccccc3)c2)CC1	none (no result: Rab9 prom act, ELG1 genotox, SMN2 splice up, NPC1 prom act, Luc counter)
CCOc1ccc(C(=O)Nc2cc(C)ccn2)cc1	Rab9 prom act 0.316µM, FLuc modulator 1.35µM, SMN2 splice up inconclusive, NPC1 prom act 0.708µM, Luc counter 12.6µM
CCCn1nc2cc(C(=O)NCCc3cccs3)ccc2c1OCC	Rab9 prom act inconclusive, FLuc modulator inconclusive, SMN2 splice up 16µM, NPC1 prom act inconclusive
O=C(/C=C/c1ccc(O)c([N+](=O)[O-])c1)c1ccc2ccccc2c1	FLuc modulator 7.6µM (no result: SMN2 splice up, Luc counter)
Cc1ccc(NC(=S)NCc2ccccn2)cc1	none
CCOC(=O)c1c(SCC(=O)Nc2nccs2)nc(C)c(C)c1C	Rab9 prom act 2.5µM, ELG1 genotox inconclusive, NPC1 prom act 2.8µM (no result: SMN2 splice up, Luc counter)
O=C(Nc1ccccn1)c1ccc(NC(=O)c2ccco2)cc1	Rab9 prom act 2.2µM, ELG1 genotox inconclusive, FLuc modulator 11µM, SMN2 splice up 13µM, NPC1 prom act 2.2µM
O=C(CSc1nnc(SCc2ccc(Cl)cc2)s1)N1CCOCC1	FLuc modulator 15µM
CCOC(=O)CC(CC(C)=O)C(=O)OCC (configuration not stated)	none (no result: Rab9 prom act, ELG1 genotox, FLuc modulator, NPC1 prom act)
O=C(NCCc1cccs1)c1ccc(Cn2c(SCc3ccc(F)cc3)nc3cccnc32)cc1	FLuc modulator 2.13µM (no result: Rab9 prom act, ELG1 genotox, NPC1 prom act, Luc counter)
COC(=O)C1=C(C(=O)OC)[C@@H]2N(Cc3ccccc3)c3ccccc3[C@@]23C[C@@H](C(=O)OC)N(S(=O)(=O)c2ccc(Br)cc2)C3=N1	none (no result: Rab9 prom act, ELG1 genotox, FLuc modulator, NPC1 prom act)
CCOC(=O)C1CCCN(c2c(C(=O)c3ccccc3)cnc3ccc(F)cc23)C1 (configuration not stated)	none (no result: Rab9 prom act, ELG1 genotox, NPC1 prom act, Luc counter)
O=C(N/N=C\c1cccc(OC(=O)c2ccco2)c1)c1ccc2c(c1)OCO2	ELG1 genotox 15µM, FLuc modulator 1.7µM, SMN2 splice up inconclusive
CSc1ccc(Nc2nn(-c3ccc(OC(F)(F)F)cc3)nc2C(C)=O)cc1	none (no result: Rab9 prom act, ELG1 genotox, NPC1 prom act, Luc counter)
CCSc1nsc(NC(=O)Nc2ccccc2F)n1	Rab9 prom act 1.58µM, FLuc modulator 10.7µM, NPC1 prom act 2.82µM (no result: SMN2 splice up, Luc counter)
Clc1ccc(-c2cn3nc4c(nc3n2)CCCC4)cc1	Rab9 prom act 0.32µM, ELG1 genotox inconclusive, FLuc modulator 0.24µM, SMN2 splice up 1.8µM, NPC1 prom act 0.2µM, Luc counter inconclusive
CCOC(=O)N/N=C/c1ccc(Oc2ccccc2)cc1	Rab9 prom act inconclusive, FLuc modulator 19µM, SMN2 splice up inconclusive, NPC1 prom act inconclusive
CCOCCc1nn2c(=O)cc(COC(=O)c3ccccc3NC(=O)C3CCCCC3)nc2s1	none (no result: Rab9 prom act, ELG1 genotox, SMN2 splice up, NPC1 prom act, Luc counter)
COc1cc(NC(=S)N2CCCC(CO)C2)cc(OC)c1 (configuration not stated)	FLuc modulator inconclusive
Clc1cccc(CSc2nnc(C3CCNCC3)o2)c1	none (no result: Rab9 prom act, ELG1 genotox, SMN2 splice up, NPC1 prom act, Luc counter)
